PAFAH2 inh = inhibitors of human PAFAH2 | Q99487 | recombinant PAFAH2, FP-rhodamine activity probe, fluorescence polarization | inhibition, % at 3.39 µM | actives 0.99% (n = 340,000) | AID 492956;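 active means inhibition above the mean over all tested compounds plus 3 SD, cut at about 30% in these data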;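 further: inhibitors block probe labeling of enzyme so polarization drops; 0% = enzyme with DMSO and 100% = wells lacking PAFAH2 protein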
pPAFAH inh = inhibitors of human plasma PAF acetylhydrolase (pPAFAH) | Q13093 | recombinant pPAFAH, FP-rhodamine probe fluorescence polarization | inhibition, % at 3.39 µM | actives 1.5% (n = 330,000) | AID 463082;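 active means inhibition above the mean inhibition across the screen plus 3 SD, cut at about 25% in these data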;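 further: inhibitors block binding of the rhodamine activity-based probe so polarization drops; 0% = enzyme with DMSO and 100% = wells lacking pPAFAH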
ZTA counter = counter-screen for EBNA-1 inhibitors: inhibitors of Epstein-Barr virus ZTA | AID 2234 | ZTA-DNA binding, fluorescence polarization | P03206 | actives 0.15% (n = 320,000) | inhibition, % at 11 µM; in the data active means inhibition above about 33%
PAFAH1B2 FP inh = PAFAH1B2 (human) inhibition | P68402 | recombinant PAFAH1B2, FP-rhodamine activity probe, fluorescence polarization | inhibition, % at 3.39 µM | actives 1.2% (n = 340,000) | AID 492953;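 active means inhibition above the mean of all tested compounds plus 3 SD, cut at about 24% in these data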;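 further: 0% = enzyme with DMSO and 100% = wells lacking PAFAH1B2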
Target sequence (P68402 whole entry, looked up): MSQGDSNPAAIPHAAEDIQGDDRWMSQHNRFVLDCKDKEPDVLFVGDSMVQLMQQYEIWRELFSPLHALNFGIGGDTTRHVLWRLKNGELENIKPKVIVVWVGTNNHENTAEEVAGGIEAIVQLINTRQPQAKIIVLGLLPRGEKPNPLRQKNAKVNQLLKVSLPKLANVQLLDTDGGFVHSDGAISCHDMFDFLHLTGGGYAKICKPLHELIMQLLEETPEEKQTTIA
PAFAH1B3 FP inh = PAFAH1B3 (human) inhibition; Q15102; recombinant PAFAH1B3, FP-rhodamine probe, fluorescence polarization; inhibition, % at 3.39 µM; actives 0.28% (n = 340,000);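 active means inhibition above the screen-wide average of all tested compounds plus 3 SD, cut at about 25% in these data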;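 further: 0% = enzyme with DMSO only and 100% = wells lacking PAFAH1B3 protein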
Target sequence (Q15102 whole entry, looked up): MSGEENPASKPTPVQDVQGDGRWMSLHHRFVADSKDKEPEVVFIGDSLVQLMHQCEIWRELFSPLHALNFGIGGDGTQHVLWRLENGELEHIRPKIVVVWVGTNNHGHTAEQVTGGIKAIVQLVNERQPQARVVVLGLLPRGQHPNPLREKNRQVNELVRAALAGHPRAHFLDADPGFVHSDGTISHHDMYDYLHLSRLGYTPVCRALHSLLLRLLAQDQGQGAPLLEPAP
EBNA-1 inh = blocks EBNA-1 binding to DNA; EBNA-1 DNA binding, fluorescence polarization; inhibition, % at 14.8 µM; AID 1950; actives 0.34% (n = 300,000); in the data active means inhibition above about 28%
* hit, by the source's call; . = no result given. An excerpt weighted towards active compounds, which were near 2.9% of everything screened.

SMILES	PAFAH2 inh	pPAFAH inh	ZTA counter	PAFAH1B2 FP inh	PAFAH1B3 FP inh	EBNA-1 inh
O=C(O)CCC(NC(=O)OCc1ccccc1)C(=O)O (configuration not stated)	8.1	1.5	18.9	2.9	8.0	-3.2
Cc1cccc(NC(=O)CN2C(=O)S/C(=C\c3ccc(O)c([N+](=O)[O-])c3)C2=O)c1	26.6	29.4*	16.7	6.6	26.3*	5.0
O=C(CNc1ccc2c(c1)OCO2)N/N=C\c1cn(Cc2ccccc2)c2ccccc12	-9.3	30.3*	1.5	3.9	3.9	10.3
O=C(COC(=O)c1cccc(Cl)c1Cl)NCc1cccs1	32.6*	33.4*	-8.2	3.2	7.6	.
COc1ccc(C2=CC3=C(Br)C(=O)C(C)(OC(=O)c4cccs4)C(=O)C3=CO2)cc1 (configuration not stated)	10.4	28.2*	10.8	9.1	1.0	-4.4
NS(=O)(=O)c1ccc(CNS(=O)(=O)c2ccc(Cl)nc2)cc1	-1.2	1.7	1.0	4.1	8.2	-0.5
O=C(NC(Cc1ccccc1)C(=O)O)OCc1ccccc1 (configuration not stated)	-6.8	7.3	-5.3	0.7	0.8	1.6
O=C1C=CC(=O)c2c(O)c(N3CCN(CCOCCO)CC3)c(Br)c(O)c21	58.5*	.	.	43.8*	62.1*	.
CC(=O)Nc1c(-c2ccccc2)c2cc(Br)ccc2[nH]c1=O	4.9	3.2	-5.5	2.6	4.4	-12.8
CC[C@]1(C(=O)OC)[C@H]2C(=O)N(C)C(=O)[C@H]2[C@H]2CN=C(SC)N21	8.9	.	.	6.3	2.8	.
CCc1ccc(C(=O)COC(=O)c2ccc(Cl)nc2)cc1	.	2.2	-9.7	.	.	-11.5
COc1cc(S(=O)(=O)Nc2ccc(C)cc2)ccc1NC(=O)c1ccncc1	6.0	33.9*	-1.5	-0.4	2.2	9.0
CC1CCCCN1c1ccc(N)cc1C(N)=O (configuration not stated)	-6.4	1.8	15.9	5.3	0.6	4.6
Cc1ccc(C)c(SCC(=O)OCC(=O)Nc2ccc(S(=O)(=O)N3CCOCC3)cc2)c1	2.1	25.6*	-9.8	5.8	7.7	-14.9
CCOc1ccc(S(=O)(=O)N2CCOCC2)cc1NC(=O)CN1C(=O)NC(C)(c2ccccc2)C1=O (configuration not stated)	10.5	1.1	8.4	5.2	6.5	-0.1
COc1ccc(/C=C2/SC(=O)N(CC(O)Cn3c4ccccc4c4ccccc43)C2=O)cc1 (configuration not stated)	-35.6	-3.8	12.6	-14.9	-26.1	-6.4
COc1ccc(-n2c(SCC(=O)NCC3CCCO3)nc3ccccc32)cc1 (configuration not stated)	5.6	25.9*	-1.9	6.5	-1.3	4.1
COC(=O)CSc1nnc(SCc2ccc(Cl)cc2)s1	5.6	6.5	3.1	30.8*	3.0	12.3
CC(NCCS(=O)(=O)c1ccc(Cl)cc1)c1cccc(Cl)c1 (configuration not stated)	6.8	6.4	-0.3	24.2*	13.4	-0.3
COC(=O)CSc1nnc(-c2ccc(S(=O)(=O)N3CCC(C)CC3)cc2)o1	-10.1	-6.9	6.4	15.4	3.8	0.9
CSCCCN1CCCC(CO)(Cc2ccccc2F)C1 (configuration not stated)	-1.1	-3.9	4.0	-4.1	3.2	-6.7
COc1cccc2c(=O)n(CC(=O)N3CCc4ccccc43)ccc12	-0.6	1.9	1.7	5.6	-2.5	6.3
CC(C)=NOC(=O)c1ccc(-c2ccccc2)cc1	13.3	30.2*	8.5	-2.7	8.1	2.2
CC(=O)Oc1cc(C(=O)OCC(=O)NC23CC4CC(CC(C4)C2)C3)cc(OC(C)=O)c1OC(C)=O	88.5*	.	.	64.8*	3.1	.
CCOc1ccc(C=NNc2ccc(S(=O)(=O)Nc3ccccc3C(=O)O)cc2[N+](=O)[O-])cc1OC	28.8	25.1*	.	11.2	13.1	.
SMILES	PAFAH2 inh	pPAFAH inh	ZTA counter	PAFAH1B2 FP inh	PAFAH1B3 FP inh	EBNA-1 inh
Cc1ccc(Cl)cc1NC(=S)N(Cc1ccccc1)Cc1cccnc1	-1.4	5.5	19.7	2.5	2.6	6.0
O=[N+]([O-])c1ccc(O)c(C=Nc2ccc3oc(Cc4ccc(Cl)cc4)nc3c2)c1	.	46.0*	-2.0	.	.	4.8
O=[N+]([O-])c1ccc(N/N=C/c2ccccc2)c(F)c1	1.4	6.7	-5.1	-0.8	4.3	-12.3
Oc1ccc(/C=N/NC(=S)Nc2cccnc2)cc1O	13.2	33.1*	-9.6	2.3	13.0	-15.0
CSc1ccccc1NC(=O)C1CC(c2ccccc2Cl)=NO1 (configuration not stated)	2.0	0.2	-1.1	2.5	2.8	-1.6
Cc1ccccc1-n1c(SCC(=O)Nc2c(C)cccc2C)nc(O)cc1=O	-7.8	31.1*	11.8	1.8	2.5	7.4
CN(CC(=O)Nc1ccc(F)cc1)C(=O)c1cc(-c2cccs2)nn1-c1ccccc1	5.9	.	.	4.5	0.2	.
Cc1cc(C)c2nc(NC(=O)c3ccc(OCC4CCCO4)cc3)sc2c1 (configuration not stated)	4.8	1.1	4.8	-5.9	3.9	1.1
O=C(CSc1nc2ccccc2n1CCc1ccccc1)c1ccc(O)c(O)c1	55.1*	.	.	27.6*	25.1	.
N#C/C(=C\c1cn(CCOc2ccccc2)c2ccccc12)C(=O)NCc1cccs1	-9.2	3.5	-5.2	6.7	6.4	37.0*
O=[N+]([O-])c1cccc(Oc2cnccn2)c1	-3.7	3.6	-10.2	-1.6	-1.2	1.2
Cc1ccccc1N=Cc1cc2c(cc1O)OC(N)=C(C#N)C2c1ccccc1 (configuration not stated)	17.9	26.2*	-1.4	-0.8	-3.0	-0.7
CN(C(=O)c1cccc(COc2ccc(Cl)cc2Cl)c1)c1ccccc1	-0.9	2.0	-9.4	26.6*	-6.6	-4.3
Clc1cccc(Cl)c1CSc1nnc2ccccn12	6.5	0.8	3.7	7.0	1.9	6.8
CC(C)C(NC(=O)c1ccc(Cl)cc1Cl)C(=O)N1CCN(S(=O)(=O)c2ccccc2)CC1 (configuration not stated)	6.5	-6.0	.	4.4	7.0	.
CC(C)c1ccc(-c2nc(N3CCCCC3)[nH]c(=O)c2C#N)cc1	0.3	5.9	8.6	6.4	-0.6	0.1
Cc1ccc(S(=O)(=O)Nc2ccc(C(=O)Nc3ccncc3)cc2)cc1	-12.9	1.4	-6.5	5.5	5.4	-3.0
CC1CCN(S(=O)(=O)c2cccc(C(N)=O)c2)CC1	2.5	-0.8	-5.4	25.9*	0.2	-5.1
CCN(CC)c1ccc(C(=O)O)cc1	0.3	1.8	-11.0	2.1	6.9	-13.1
Cc1cccc(N2CCN(C(=O)c3ccc4nc(-c5ccco5)c(-c5ccco5)nc4c3)CC2C)c1 (configuration not stated)	1.2	26.3*	-18.3	1.6	5.7	4.3

Compound activity as filed in PubChem.
